Data reported in paper PMC7862700, “An all-to-all approach to the identification of sequence-specific readers for epigenetic DNA modifications on cytosine”.

How the values were obtained:
Assay in all cases: DAPPL (digital affinity profiling via proximity ligation, sequencing); 10 mM Tris-HCl pH 7.5, 50 mM NaCl, 1 mM DTT, 4% glycerol, room temperature, 30 min; GST-TFs on glutathione beads, 16-mer random dsDNA library, 0.1% formaldehyde crosslink after washing; high values mean tight binding
Details in all cases: protein: recombinant; tags: N-terminal GST; dsDNA, one strand shown
ERF = molecular target: T1, ERF (Homo sapiens, UniProt P50548 1-548)
T1 sequence: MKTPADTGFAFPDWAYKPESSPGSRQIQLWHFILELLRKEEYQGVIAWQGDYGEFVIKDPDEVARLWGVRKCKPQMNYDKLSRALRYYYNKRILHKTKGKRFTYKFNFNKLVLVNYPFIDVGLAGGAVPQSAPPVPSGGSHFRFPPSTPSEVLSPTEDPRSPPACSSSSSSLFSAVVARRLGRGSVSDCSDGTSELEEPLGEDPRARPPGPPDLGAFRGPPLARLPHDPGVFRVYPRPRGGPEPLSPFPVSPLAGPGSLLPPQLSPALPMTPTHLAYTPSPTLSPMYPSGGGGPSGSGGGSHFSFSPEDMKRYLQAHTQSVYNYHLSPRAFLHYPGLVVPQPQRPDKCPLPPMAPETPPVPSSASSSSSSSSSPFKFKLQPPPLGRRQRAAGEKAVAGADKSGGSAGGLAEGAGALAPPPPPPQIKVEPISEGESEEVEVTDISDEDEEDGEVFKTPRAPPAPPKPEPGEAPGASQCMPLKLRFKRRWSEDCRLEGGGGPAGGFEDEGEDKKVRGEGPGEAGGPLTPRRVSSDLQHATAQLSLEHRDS
Procedure, shortened: (§1)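 Binding signal is each hexamer's read frequency for a factor divided by its frequency in the tag-only sample. The factors were GST-fused human transcription factors from yeast, captured on glutathione beads, DNA-barcoded and pooled with that sample. Pools were incubated with 200 nmole of a random double-stranded 16-mer DNA library in Tris/NaCl/DTT/glycerol buffer at room temperature for 30 min, then washed, crosslinked with 0.1% formaldehyde, proximity-ligated with BsaI/T4 ligase (1 h, 37 °C), PCR-amplified and sequenced on an Illumina NextSeq500.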

ETV3L = molecular target: T2, ETV3L (Homo sapiens, UniProt Q6ZN32 1-361)
T2 sequence: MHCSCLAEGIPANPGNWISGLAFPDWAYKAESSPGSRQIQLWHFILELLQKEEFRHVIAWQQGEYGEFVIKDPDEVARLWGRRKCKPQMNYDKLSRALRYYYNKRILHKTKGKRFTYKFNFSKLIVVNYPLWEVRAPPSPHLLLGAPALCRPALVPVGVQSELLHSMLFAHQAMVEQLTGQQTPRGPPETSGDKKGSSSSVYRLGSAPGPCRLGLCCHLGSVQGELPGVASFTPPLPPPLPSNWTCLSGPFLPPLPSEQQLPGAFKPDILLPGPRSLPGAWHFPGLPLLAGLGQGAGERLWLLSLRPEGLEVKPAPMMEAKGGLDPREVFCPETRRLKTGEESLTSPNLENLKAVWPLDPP
Procedure, shortened: as §1

ETS2 = molecular target: T3, ETS2 (Homo sapiens, UniProt P15036 1-469)
T3 sequence: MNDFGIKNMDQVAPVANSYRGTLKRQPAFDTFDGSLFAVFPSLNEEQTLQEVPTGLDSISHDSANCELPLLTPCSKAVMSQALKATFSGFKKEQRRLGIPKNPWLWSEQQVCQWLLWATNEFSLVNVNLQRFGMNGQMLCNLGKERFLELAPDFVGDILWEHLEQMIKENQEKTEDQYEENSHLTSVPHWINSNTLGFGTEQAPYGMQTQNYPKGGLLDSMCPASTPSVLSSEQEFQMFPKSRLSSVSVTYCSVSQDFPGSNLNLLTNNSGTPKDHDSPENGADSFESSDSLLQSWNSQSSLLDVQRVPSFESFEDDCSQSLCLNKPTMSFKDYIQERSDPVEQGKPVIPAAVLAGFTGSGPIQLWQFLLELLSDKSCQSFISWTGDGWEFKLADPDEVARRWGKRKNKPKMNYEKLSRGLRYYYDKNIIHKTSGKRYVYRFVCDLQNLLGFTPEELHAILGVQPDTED
Procedure, shortened: as §1

SPDEF = molecular target: T4, SPDEF (Homo sapiens, UniProt O95238 1-335)
T4 sequence: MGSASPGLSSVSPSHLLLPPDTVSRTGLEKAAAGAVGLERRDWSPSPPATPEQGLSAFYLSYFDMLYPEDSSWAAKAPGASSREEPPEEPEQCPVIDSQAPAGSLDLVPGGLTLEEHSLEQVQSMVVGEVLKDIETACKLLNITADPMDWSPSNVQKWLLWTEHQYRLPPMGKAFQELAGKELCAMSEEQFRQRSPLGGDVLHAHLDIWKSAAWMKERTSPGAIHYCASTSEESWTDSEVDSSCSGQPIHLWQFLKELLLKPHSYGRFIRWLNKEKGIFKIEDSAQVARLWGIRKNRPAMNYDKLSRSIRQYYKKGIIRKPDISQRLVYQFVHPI
Procedure, shortened: as §1

ETV7 = molecular target: T5, ETV7 (Homo sapiens, UniProt Q9Y603 1-341)
T5 sequence: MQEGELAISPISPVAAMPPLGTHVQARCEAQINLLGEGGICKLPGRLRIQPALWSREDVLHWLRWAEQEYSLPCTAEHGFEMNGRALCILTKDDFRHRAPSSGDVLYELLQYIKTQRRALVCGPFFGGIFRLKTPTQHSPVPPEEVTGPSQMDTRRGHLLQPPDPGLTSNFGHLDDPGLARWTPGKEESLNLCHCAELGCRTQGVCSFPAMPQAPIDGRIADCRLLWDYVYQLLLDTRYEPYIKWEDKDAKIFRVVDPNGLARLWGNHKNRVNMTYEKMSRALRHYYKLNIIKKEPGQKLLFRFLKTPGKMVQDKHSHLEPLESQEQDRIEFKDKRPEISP
Procedure, shortened: as §1

ELF5 = molecular target: T6, ELF5 (Homo sapiens, UniProt Q9UKW6-2 1-255)
T6 sequence: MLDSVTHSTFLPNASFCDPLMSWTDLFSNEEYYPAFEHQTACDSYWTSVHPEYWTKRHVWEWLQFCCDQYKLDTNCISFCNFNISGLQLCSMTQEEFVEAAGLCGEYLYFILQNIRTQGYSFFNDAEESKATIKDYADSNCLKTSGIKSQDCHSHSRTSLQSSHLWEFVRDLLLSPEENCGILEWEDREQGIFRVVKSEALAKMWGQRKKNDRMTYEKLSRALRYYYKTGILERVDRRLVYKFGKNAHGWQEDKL
Procedure, shortened: as §1

ETV3 = molecular target: T7, ETV3 (Homo sapiens, UniProt P41162-2 1-143)
T7 sequence: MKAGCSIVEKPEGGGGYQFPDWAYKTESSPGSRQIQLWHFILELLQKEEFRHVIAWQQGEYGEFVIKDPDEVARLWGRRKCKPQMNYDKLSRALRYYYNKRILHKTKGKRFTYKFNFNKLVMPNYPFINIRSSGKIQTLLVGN
Procedure, shortened: as §1

ETV6 = ETV6 (Homo sapiens, UniProt P41212 1-452)
Sequence of ETV6 (P41212 whole entry): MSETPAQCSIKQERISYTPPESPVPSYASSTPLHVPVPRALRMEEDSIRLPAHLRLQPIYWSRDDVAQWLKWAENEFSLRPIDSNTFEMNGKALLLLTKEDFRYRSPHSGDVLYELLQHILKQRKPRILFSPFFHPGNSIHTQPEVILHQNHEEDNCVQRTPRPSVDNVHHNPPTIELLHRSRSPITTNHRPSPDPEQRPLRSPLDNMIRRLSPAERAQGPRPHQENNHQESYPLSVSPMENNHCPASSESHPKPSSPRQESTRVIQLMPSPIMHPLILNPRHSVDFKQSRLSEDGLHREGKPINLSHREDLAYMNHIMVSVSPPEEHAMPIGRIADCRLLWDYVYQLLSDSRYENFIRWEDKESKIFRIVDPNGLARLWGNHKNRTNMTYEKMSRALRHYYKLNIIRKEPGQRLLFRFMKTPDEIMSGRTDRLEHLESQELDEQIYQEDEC
Procedure, shortened: as §1

Sequence | binding signal (ERF) | binding signal (ETV3L) | binding signal (ETS2) | binding signal (SPDEF) | binding signal (ETV7) | binding signal (ELF5) | binding signal (ETV3) | binding signal (ETV6)
CTATGG | 1.11 fold enrichment (6-mer frequency, TF over GST control) | 1.16 fold enrichment (6-mer frequency, TF over GST control) | 1.16 fold enrichment (6-mer frequency, TF over GST control) | 1.29 fold enrichment (6-mer frequency, TF over GST control) | 1.39 fold enrichment (6-mer frequency, TF over GST control) | 1.09 fold enrichment (6-mer frequency, TF over GST control) | 1.29 fold enrichment (6-mer frequency, TF over GST control) | 1.09 fold enrichment (6-mer frequency, TF over GST control)
ATCCTT | 1.56 fold enrichment (6-mer frequency, TF over GST control) | 1.58 fold enrichment (6-mer frequency, TF over GST control) | 1.47 fold enrichment (6-mer frequency, TF over GST control) | 2.13 fold enrichment (6-mer frequency, TF over GST control) | 1.49 fold enrichment (6-mer frequency, TF over GST control) | 2.26 fold enrichment (6-mer frequency, TF over GST control) | 1.84 fold enrichment (6-mer frequency, TF over GST control) | 1.68 fold enrichment (6-mer frequency, TF over GST control)
GACTCT | 1.58 fold enrichment (6-mer frequency, TF over GST control) | 1.32 fold enrichment (6-mer frequency, TF over GST control) | 1.36 fold enrichment (6-mer frequency, TF over GST control) | 1.21 fold enrichment (6-mer frequency, TF over GST control) | 1.23 fold enrichment (6-mer frequency, TF over GST control) | 1.22 fold enrichment (6-mer frequency, TF over GST control) | 1.22 fold enrichment (6-mer frequency, TF over GST control) | 1.16 fold enrichment (6-mer frequency, TF over GST control)
TAACAC | 1.22 fold enrichment (6-mer frequency, TF over GST control) | 1.24 fold enrichment (6-mer frequency, TF over GST control) | 1.29 fold enrichment (6-mer frequency, TF over GST control) | 1.28 fold enrichment (6-mer frequency, TF over GST control) | 1.21 fold enrichment (6-mer frequency, TF over GST control) | 1.2 fold enrichment (6-mer frequency, TF over GST control) | 1.22 fold enrichment (6-mer frequency, TF over GST control) | 1.19 fold enrichment (6-mer frequency, TF over GST control)
AATGGT | 1.38 fold enrichment (6-mer frequency, TF over GST control) | 1.33 fold enrichment (6-mer frequency, TF over GST control) | 1.33 fold enrichment (6-mer frequency, TF over GST control) | 1.27 fold enrichment (6-mer frequency, TF over GST control) | 1.41 fold enrichment (6-mer frequency, TF over GST control) | 1.43 fold enrichment (6-mer frequency, TF over GST control) | 1.4 fold enrichment (6-mer frequency, TF over GST control) | 1.39 fold enrichment (6-mer frequency, TF over GST control)
CTACTT | 1.85 fold enrichment (6-mer frequency, TF over GST control) | 1.84 fold enrichment (6-mer frequency, TF over GST control) | 1.95 fold enrichment (6-mer frequency, TF over GST control) | 1.79 fold enrichment (6-mer frequency, TF over GST control) | 1.8 fold enrichment (6-mer frequency, TF over GST control) | 2 fold enrichment (6-mer frequency, TF over GST control) | 1.76 fold enrichment (6-mer frequency, TF over GST control) | 2.02 fold enrichment (6-mer frequency, TF over GST control)
TACGAA | 1.28 fold enrichment (6-mer frequency, TF over GST control) | 1.27 fold enrichment (6-mer frequency, TF over GST control) | 1.18 fold enrichment (6-mer frequency, TF over GST control) | 1.18 fold enrichment (6-mer frequency, TF over GST control) | 1.31 fold enrichment (6-mer frequency, TF over GST control) | 1.2 fold enrichment (6-mer frequency, TF over GST control) | 1.19 fold enrichment (6-mer frequency, TF over GST control) | 1.18 fold enrichment (6-mer frequency, TF over GST control)
TTTTTC | 1.16 fold enrichment (6-mer frequency, TF over GST control) | 1.34 fold enrichment (6-mer frequency, TF over GST control) | 1.17 fold enrichment (6-mer frequency, TF over GST control) | 1.21 fold enrichment (6-mer frequency, TF over GST control) | 1.23 fold enrichment (6-mer frequency, TF over GST control) | 1.37 fold enrichment (6-mer frequency, TF over GST control) | 1.25 fold enrichment (6-mer frequency, TF over GST control) | 1.15 fold enrichment (6-mer frequency, TF over GST control)
ATCGAC | 1.1 fold enrichment (6-mer frequency, TF over GST control) | 1.21 fold enrichment (6-mer frequency, TF over GST control) | 1.1 fold enrichment (6-mer frequency, TF over GST control) | 1.06 fold enrichment (6-mer frequency, TF over GST control) | 1.28 fold enrichment (6-mer frequency, TF over GST control) | 1.09 fold enrichment (6-mer frequency, TF over GST control) | 1.25 fold enrichment (6-mer frequency, TF over GST control) | 1.21 fold enrichment (6-mer frequency, TF over GST control)
ATCTTC | 1.45 fold enrichment (6-mer frequency, TF over GST control) | 1.63 fold enrichment (6-mer frequency, TF over GST control) | 1.6 fold enrichment (6-mer frequency, TF over GST control) | 1.55 fold enrichment (6-mer frequency, TF over GST control) | 1.43 fold enrichment (6-mer frequency, TF over GST control) | 1.82 fold enrichment (6-mer frequency, TF over GST control) | 1.49 fold enrichment (6-mer frequency, TF over GST control) | 1.54 fold enrichment (6-mer frequency, TF over GST control)
TGAATA | 1.16 fold enrichment (6-mer frequency, TF over GST control) | 1.11 fold enrichment (6-mer frequency, TF over GST control) | 1.05 fold enrichment (6-mer frequency, TF over GST control) | 1.09 fold enrichment (6-mer frequency, TF over GST control) | 1.05 fold enrichment (6-mer frequency, TF over GST control) | 1.07 fold enrichment (6-mer frequency, TF over GST control) | 1.14 fold enrichment (6-mer frequency, TF over GST control) | 1.08 fold enrichment (6-mer frequency, TF over GST control)
ATGCTC | 1.33 fold enrichment (6-mer frequency, TF over GST control) | 1.51 fold enrichment (6-mer frequency, TF over GST control) | 1.42 fold enrichment (6-mer frequency, TF over GST control) | 1.43 fold enrichment (6-mer frequency, TF over GST control) | 1.37 fold enrichment (6-mer frequency, TF over GST control) | 1.38 fold enrichment (6-mer frequency, TF over GST control) | 1.35 fold enrichment (6-mer frequency, TF over GST control) | 1.44 fold enrichment (6-mer frequency, TF over GST control)
GATGCT | 1.3 fold enrichment (6-mer frequency, TF over GST control) | 1.28 fold enrichment (6-mer frequency, TF over GST control) | 1.25 fold enrichment (6-mer frequency, TF over GST control) | 1.2 fold enrichment (6-mer frequency, TF over GST control) | 1.29 fold enrichment (6-mer frequency, TF over GST control) | 1.21 fold enrichment (6-mer frequency, TF over GST control) | 1.29 fold enrichment (6-mer frequency, TF over GST control) | 1.16 fold enrichment (6-mer frequency, TF over GST control)
GAAATC | 1.31 fold enrichment (6-mer frequency, TF over GST control) | 1.42 fold enrichment (6-mer frequency, TF over GST control) | 1.41 fold enrichment (6-mer frequency, TF over GST control) | 1.4 fold enrichment (6-mer frequency, TF over GST control) | 1.46 fold enrichment (6-mer frequency, TF over GST control) | 1.58 fold enrichment (6-mer frequency, TF over GST control) | 1.42 fold enrichment (6-mer frequency, TF over GST control) | 1.49 fold enrichment (6-mer frequency, TF over GST control)
